TIM10 inh: inhibits growth of TIM10 yeast strain; S. cerevisiae TIM10 strain growth, BacTiter-Glo luminescence, 24 h; inhibition, % at 10 µM; actives 1.4% (n = 330,000); AID 463195;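 active = inhibition of 40% or more at the single tested concentration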;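 note: wild-type TIM10 isogenic control strain grown at permissive 25 °C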
tim10-1 inh: inhibits growth of tim10-1 mutant yeast | inhibition, % at 20 µM | actives 2.2% (n = 330,000) | S. cerevisiae tim10-1 ts strain growth, BacTiter-Glo, 24 h;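 active = inhibition of at least 40%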;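 note: mutant grown at 25 °C; 0% = DMSO wells with yeast and 100% = wells holding no yeast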
tim23-1 inh: inhibits growth of tim23-1 mutant yeast; inhibition, % at 20 µM; actives 1.3% (n = 330,000); S. cerevisiae tim23-1 growth, BacTiter-Glo luminescence, 24 h;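 active = growth inhibition of the mutant yeast at or above 50%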;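 note: temperature-sensitive mutant grown at 25 °C; plate controls were DMSO-treated mutant yeast for no effect and medium wells lacking yeast for full effect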
SKKanGAS inh: blocks kanamycin growth of S. pyogenes SKKanGAS strain; actives 1.3% (n = 300,000); AID 1662; inhibition, % at 7.5 µM; BacTiter-Glo, 6 h;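 active = mean replicate score, as percent of positive control median, at least 50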;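 note: strain carries kanamycin resistance gene driven by streptokinase promoter and grows in 40 µg/ml kanamycin; loss of luminescence reflects streptokinase promoter inhibition or plain growth inhibition; 0% = median of DMSO wells and 100% = positive control at its reference dose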
PfHsp90 set2: inhibits growth of yeast expressing Plasmodium falciparum Hsp90 | actives 0.32% (n = 310,000) | S. cerevisiae expressing PfHsp90, BacTiter-Glo ATP, 48 h; yeast lacking PDR1 and PDR3 efflux regulators | inhibition, % at 9.4 µM;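 active = every replicate shows inhibition above about 80%, whatever the replicate mean, limit read from the data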;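 note: 0% = DMSO neutral controls and 100% = 20 µM radicicol positive controls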
tim10-1 confirm: tim10-1 yeast growth inhibition, confirmed; shares compounds with tim10-1 inh; S. cerevisiae tim10-1 ts strain growth, BacTiter-Glo, 24 h; inhibition, % at 20 µM; actives 56% (n = 7,400); AID 463213;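 active = inhibition of yeast growth at or above a set limit in either of two repeat tests at 20 µM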;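 note: tim10-1 mutant grown at permissive 25 °C to find synthetic lethal compounds; 0% = DMSO yeast wells and 100% = medium wells without yeast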
Starred values were filed as active, the others as inactive; x = not tested or not shown. Sampled rows, rich in hits. Any-hit rate of the full collection: about 4.4%.

SMILES | TIM10 inh | tim10-1 inh | tim23-1 inh | SKKanGAS inh | PfHsp90 set2 | tim10-1 confirm
O=C(CN1C(=O)/C(=C/c2ccccc2)SC1=S)NNC(=O)c1ccccc1O | -5 | 0 | -35 | 33 | 9 | x
Cc1cccc(Sc2ccc([N+](=O)[O-])cc2[N+](=O)[O-])n1 | 23 | 44* | 46 | -12 | -18 | 28
CCC(=O)c1ccc(OCC(=O)Nc2ccccc2N2CCCCC2)cc1 | 11 | -15 | 8 | 2 | 16 | x
Cc1cc(Nc2ccccc2)nn1C(=O)c1ccc(Br)cc1 | 6 | 53* | 21 | 50* | -15 | 29
O=C1NC(=S)S/C1=C/c1ccc(N2CCOCC2)o1 | 7 | -1 | -1 | 26 | 7 | x
CCCCn1c(N)c(N(CCOC)C(=O)c2c(CC)noc2C)c(=O)[nH]c1=O | 0 | 12 | 10 | x | 7 | x
COc1ccc(S(=O)(=O)N2CCN(Cc3ccccc3)CC2)cc1 | 12 | 48* | 41 | -2 | 11 | 31
Nc1ccccc1C(=O)NNc1c2ccccc2nc2ccccc12 | -2 | -17 | -22 | 15 | -10 | x
COc1ccc(S(=O)(=O)N2CN(Cc3ccco3)c3nc4ccccc4nc32)cc1 | 20 | 47* | 27 | 23 | -14 | 27
Nc1cc(S(=O)(=O)N2CCCCC2)ccc1N1CCCCC1 | 24 | 45* | 34 | x | 3 | 27
OC1(c2ccc(OC(F)F)cc2)CSC(=Nc2cccnc2)N1C1CC1 (stereo not drawn) | -10 | 41* | -1 | 0 | 19 | 24
O=C(N/N=C/C=C/c1ccccc1[N+](=O)[O-])c1cccs1 | 19 | 11 | 8 | 6 | 8 | x
Cc1c(C(=O)N2CCC(C)CC2)oc2ccc3c(c12)C(O)CC1(CCCCC1)O3 (stereo not drawn) | 15 | 49* | 45 | -11 | -139 | 14
CC1CN(c2nc3c(c(=O)n(Cc4ccc(Cl)cc4)c(=O)n3C)n2C)CC(C)O1 (stereo not drawn) | 38 | 44* | 19 | -11 | 4 | 26
O=C(CSc1nc2ccccc2s1)N/N=C/c1ccco1 | -4 | 0 | 5 | -9 | -4 | x
Cc1cccc(CS(=O)(=O)c2ncc(Cl)c(C(=O)NCc3ccccc3)n2)c1 | 17 | 44* | 38 | -25 | -2 | -39
COc1ccc(S(=O)(=O)N2CCCCC2)cc1NC(=O)C1CC(=O)N(Cc2ccccc2)C1 (stereo not drawn) | 12 | 2 | 2 | x | 32 | x
CCCc1cc(=O)oc2c(C)c(OCC(=O)NC3CCN(Cc4ccccc4)CC3)ccc12 | -4 | 13 | 10 | 2 | 8 | x
O=C1C=CC(=O)N1 | 2 | 6 | 10 | x | 12 | x
Oc1ccc(/C=N/Nc2ncc(Cl)cc2Cl)cc1 | 22 | 45* | 25 | -3 | -14 | 11
N#Cc1ccccc1Cn1c(=O)n(C2CCCC2)c(=O)c2ccccc21 | 24 | 46* | 41 | 2 | -8 | 38*
O=c1oc2cc(O)c(Cl)cc2c2ccccc12 | 6 | 5 | 18 | 4 | -3 | x
CC(=O)NCc1ccc(C(=O)COC(=O)COc2ccc(Cl)c(C)c2)s1 | 5 | 18 | 15 | x | x | x
O=S(=O)(c1ccc(Br)c2nsnc12)N1CCOCC1 | 0 | -8 | 6 | -3 | -3 | x
C/C(=N\NC(=O)C(c1ccccc1)c1ccccc1)c1ccc(O)cc1 | 10 | 17 | 23 | 1 | 9 | x
SMILES | TIM10 inh | tim10-1 inh | tim23-1 inh | SKKanGAS inh | PfHsp90 set2 | tim10-1 confirm
NNC(=O)c1cccc(COc2ccccc2Br)c1 | 39 | 41* | 43 | -4 | 5 | 16
CCOC(=O)CSc1nc(C2CC2)nc2ccccc12 | 20 | 40* | 29 | -2 | -11 | 3
CC(Oc1ccc(Cl)cc1Cl)C(=O)Nc1ccc(S(=O)(=O)Nc2cnc3ccccc3n2)cc1 (stereo not drawn) | -5 | 42* | -6 | 80* | x | 15
COc1ccc(S(=O)(=O)NCC2CC3C=CC2C3)cc1OC (stereo not drawn) | 5 | -5 | -1 | 4 | -8 | x
COc1ccc(/C=C(\C#N)C(=O)NCC2CCCO2)cc1OC (stereo not drawn) | 23 | 40* | 46 | -13 | x | 11
Cc1cc2occ(CC(=O)N(C)CC(=O)Nc3ccccc3Cl)c2cc1C | 0 | 13 | 30 | -16 | -18 | x
CCN(CC1COc2ccccc2O1)C(=S)Nc1ccccc1 (stereo not drawn) | 29 | 44* | 49 | 6 | -9 | 15*
COc1ccc(CCN(C)C(=O)C2CCN(C(=O)Nc3ccccc3)CC2)cc1OC | 3 | 13 | 7 | 6 | -3 | x
Cc1ccc(OCC(=O)NC(=S)Nc2ccccn2)c(Br)c1 | 12 | 12 | 8 | 8 | -6 | x
CCC(CC)N1CCN(C(=O)c2cc(OC)c(OC)c(OC)c2)CC1 | -6 | 3 | 0 | -5 | -7 | x
CCC1(CC)CNC(=O)NC1 | x | x | x | x | -18 | x
COc1ccccc1NC(=O)c1cnc(SCC(=O)NCC2CCCO2)n(C)c1=O (stereo not drawn) | -9 | -33 | -5 | -10 | 13 | x
COc1cccc2[nH]c3c(N4CCC(C)CC4)ncnc3c12 | 19 | 41* | 23 | 4 | -14 | 24
CCOC(=O)c1cc(-c2ccncc2)nc2c1c(C)nn2-c1ccccn1 | 34 | 45* | 45 | 10 | -36 | 34*
CC1CC(C)CN(C(=O)COC(=O)c2nn(C)c(=O)c3ccccc23)C1 (stereo not drawn) | 12 | 17 | 26 | -2 | x | x
N#Cc1c(Nc2ccccc2)[n+]([O-])c2ccc(Cl)cc2[n+]1[O-] | x | x | x | x | -157 | x
COc1ccc(C(=S)N2CCNCC2)cc1 | 11 | -4 | 3 | 3 | 9 | x
CCCc1ccc(-c2cc(NC(=O)CSc3nnc(N)s3)n(-c3ccccc3)n2)cc1 | 19 | 43* | 12 | 8 | 39 | 11
Cn1cc(-c2ccccc2C(=O)O)c(=O)c2cc(Cl)ccc21 | -2 | 1 | -5 | 0 | 16 | x
CCOc1ccc(N2CC(C(=O)N3CCCc4ccccc43)CC2=O)cc1 (stereo not drawn) | 14 | 41* | 35 | 4 | -1 | 20
CCC(C)NS(=O)(=O)c1ccc(NC(=O)c2ccc([N+](=O)[O-])cc2Cl)cc1 (stereo not drawn) | 25 | 46* | 31 | -4 | 13 | 31*
COc1ccc(OCCCC(=O)ON=C(N)c2ccccc2C)cc1 | 39 | 44* | 39 | x | -26 | 56*
Cc1ccc(-c2nc(NCc3cccnc3)c3ccccc3n2)cc1 | 11 | 46* | 38 | -1 | 27 | 30
CCN(CC)C(=O)c1c2c(nc3ccccc13)-c1ccccc1CC2 | 37 | 42* | 33 | 0 | 32 | 17

Assay outcomes from PubChem BioAssay.
